Screening results: PubChem, National Center for Advancing Translational Sciences (NCATS)
aSyn yeast rescue – rescues yeast growth from alpha-synuclein toxicity | S. cerevisiae alpha-synuclein toxicity rescue, BacTiter-Glo growth, 24 h | Potency, µM (titrated, usually from 46.1 µM), hits mostly activators | 0.02% of 94,000 active; active = well fitted activation curve with a large enough effect; note: 0% is about no effect
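Growth restoration measured by BacTiter-Glo luminescence after 24 hr at 30 deg C; alpha-synuclein yeast, raffinose-pregrown to mid-log, were added at OD600=0.02 in galactose medium onto pinned compounds.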
The depositor's hits bear a star; i = inactive. Shown is part of a subset that was picked to be rich in hits. Potency is the fitted concentration of half-maximal effect.

SMILES	aSyn yeast rescue
Cc1ccc(C2c3[nH]c4ccccc4c3CCN2C(=O)CSc2ccccc2)cc1 (stereo not given)	14.1µM*
CCOc1ccc(-n2c(Cc3ccccc3)nnc2SCc2nc(-c3ccccc3C)no2)cc1	i
COc1ccc(C2CC(=O)Nc3c2c(C)nn3-c2nncc(-c3ccc(C)cc3)n2)c(OC)c1OC (stereo not given)	i
Nc1nn(-c2ccccc2)nc1C(=O)OCc1ccccc1Br	i
COc1ccccc1CCNC(=O)C(=O)NCC(c1ccco1)S(=O)(=O)c1ccc(C)cc1 (stereo not given)	i
CC(C)CNC(=O)Nc1cc(C(=O)NCc2ccc(C(C)C)cc2)ccc1N1CCCC1	i
COc1cc(-c2nc3cnccn3c2Nc2ccc(C(C)C)cc2)ccc1O	i
CCOc1ccc(C2c3[nH]c4ccccc4c3CCN2C(=O)CSc2ccccc2)cc1 (stereo not given)	i
O=C(C1COc2ccccc2O1)N(Cc1cccnc1)c1nc2c(Cl)cccc2s1 (stereo not given)	i
Cc1ccc(-c2nc3cc(C(C)C)ccc3o2)cc1NC(=O)c1cccs1	i
Cc1ccc(Cl)cc1NC(=O)Cn1cc(S(=O)(=O)Cc2ccccc2Cl)c2ccccc21	i
Cc1ccc2onc(CC(=O)Nc3ccc(C(C)C)cc3)c2c1	i
Cc1ccc(CCNC(=O)CS(=O)Cc2nc(-c3ccccc3C)oc2C)cc1 (stereo not given)	i
Cc1nc2ccc(S(=O)(=O)N(CC(=O)Nc3ccc(F)cc3F)Cc3ccccc3)cc2s1	i
c1ccc(CSc2nnc(C3CCNCC3)o2)cc1	i
CCc1ccccc1NC(=O)CCNS(=O)(=O)c1ccc2c(c1)CCCC(=O)N2	i
Cc1ccc(NC(=O)c2cc(S(=O)(=O)N3CCCCCC3)ccc2F)cc1F	i
O=C(Cc1ccccc1)N(Cc1cccnc1)c1nc2c(Cl)cccc2s1	14.1µM*
Cc1ccc(S(=O)(=O)N(Cc2nc(-c3cccc(C)c3)no2)C2CCCCC2)cc1	i
CCCCCn1c(CCCNC(=O)c2cccc(C)c2)nc2ccccc21	i
O=C(Nc1c(C(=O)O)oc2ccccc12)c1ccc(C(F)(F)F)cc1	i
Cn1c(SCc2ccccc2Cl)nc2c([nH]c3ccccc32)c1=O	i
CCCCN(Cc1ccccc1)S(=O)(=O)c1ccc2c(c1)CC(C)N2C(=O)CC (stereo not given)	i
